Screens as filed in PubChem BioAssay.
NPC1 prom act: qHTS Assay for NPC1 Promoter Activators; Potency, µM (top dose mostly 9.22 µM), hits mostly activators; Huh7 NPC1 promoter luciferase reporter, 24 h; 320,000 tested, 2.4% active; note: nearly all actives have a fitted effect of over 60% in size
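Compounds in DMSO were transferred onto Huh7 NPC1-luciferase reporter cells pre-incubated 2 h; after 24 h at 37 °C, Amplite reagent was dispensed and luminescence recorded 10 min later.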
FLuc modulator: qHTS profiling assay for firefly luciferase inhibitor/activator using purifed enzyme and Km concentrations of substrates (counterscreen for miR-21 project); purified FLuc, Km substrates, luminescence inhibition; AID 588342, 2011; Potency, µM (series often up to 57.5 µM), hits mostly inhibitors; 360,000 tested, 6.9% active; note: nearly all actives have a fitted effect of over 55% in size
Target sequence (P08659 whole entry, looked up): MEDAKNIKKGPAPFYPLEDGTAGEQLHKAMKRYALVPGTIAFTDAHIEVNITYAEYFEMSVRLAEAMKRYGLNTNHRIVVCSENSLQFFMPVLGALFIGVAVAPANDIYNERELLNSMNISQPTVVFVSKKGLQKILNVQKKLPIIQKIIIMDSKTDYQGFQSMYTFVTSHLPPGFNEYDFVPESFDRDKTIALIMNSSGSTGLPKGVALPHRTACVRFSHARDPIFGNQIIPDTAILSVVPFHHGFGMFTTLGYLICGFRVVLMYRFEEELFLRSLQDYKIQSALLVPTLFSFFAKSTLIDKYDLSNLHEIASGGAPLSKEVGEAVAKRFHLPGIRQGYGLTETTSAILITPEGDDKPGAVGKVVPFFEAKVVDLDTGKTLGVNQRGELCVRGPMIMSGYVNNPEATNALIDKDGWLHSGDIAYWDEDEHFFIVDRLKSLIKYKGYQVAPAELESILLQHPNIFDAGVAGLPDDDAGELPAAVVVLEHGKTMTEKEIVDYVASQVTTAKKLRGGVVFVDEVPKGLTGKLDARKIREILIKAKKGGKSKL
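Biochemical qHTS of compounds, final roughly 60 µM downward over six points, against 10 nM purified firefly luciferase using Km concentrations of substrates (10 uM D-luciferin, 10 uM ATP) in Tris acetate pH 7.5 buffer; luminescence output.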
Rab9 prom act: qHTS Assay for Rab9 Promoter Activators | Potency, µM (series often up to 9.22 µM), most hits filed as activators | Huh7 Rab9 promoter-luciferase reporter, luminescence, 24 h | 320,000 tested, 2.8% active | AID 485297, 2010; note: nearly all actives have a fitted effect of over 60% in size
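Measured in stably transfected Huh7 cells bearing a Rab9 promoter–luciferase construct: 24 h compound treatment at 37 °C, followed by luminescence detection.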
ELG1 genotox: qHTS screen for small molecules that induce genotoxicity in human embryonic kidney (HEK293T) cells expressing luciferase-tagged ELG1. Potency, µM (doses to about 46 µM), most hits filed as activators. HEK293T ELG1-luciferase reporter, luminescence, 16 h. 330,000 tested, 1.3% active; note: nearly all actives have a fitted effect of over 60% in size
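HEK293T cells expressing luciferase-tagged ELG1 were exposed to compound or DMSO vehicle for 16 hr at 37 °C and 5% CO2. Luciferase activity was then measured with ONE-Glo after 30 min at room temperature.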
SMN2 splice up: qHTS Assay for Enhancers of SMN2 Splice Variant Expression; 210,000 tested, 2.8% active; Potency, µM (doses to about 46.1 µM), usual class: activators; AID 1458, 2008; HEK293 SMN2-luciferase splicing reporter, luminescence, 30-36 h; note: nearly all actives have a fitted effect of over 55% in size
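HEK293 cells carry an SMN2 […]–luciferase reporter in which exon 7 inclusion puts luciferase in frame. Cells were plated 10-12 h before compound addition, then incubated 30-36 h at 37C. ONE-Glo luminescence was read; sodium butyrate at 4.5 mM final served as control.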
Numbers stand for hits; i = inactive; ? = inconclusive; nt = not tested or not shown; [ ] = remark or other dose. Shown are actives, neighbours in structure and some others; about 7.5% of the full set was active somewhere. Calls come from the whole dose curve; as a rule, active = well fitted curve in the direction sought with a large enough effect; inconclusive = small, poorly fitted or top-dose-only effect, or another doubt; inactive = no such curve, though single readings can be large; an effect the other way counts as inactive or inconclusive.

SMILES	NPC1 prom act	FLuc modulator	Rab9 prom act	ELG1 genotox	SMN2 splice up
O=C(Nc1cccnc1)c1cc(-c2cccc(Cl)c2)on1	i	i	i	i	i
COc1cccc(NC(=O)Cn2c(=O)n(Cc3nc(-c4ccccc4)no3)c(=O)c3ccccc32)c1	nt	i	nt	nt	nt
CCOC(=O)c1cnc2cc(-c3ccc(Br)cc3)nn2c1C	?	?	2.8µM	?	nt
N/C(=N\OC(=O)CC1CCCCC1)c1cccc(Br)c1	i	2.7µM	i	i	nt
CN=C1S/C(=C/c2cn(CC(=O)OC)c3ccccc23)C(=O)N1C	i	19µM	i	i	nt
NC(=O)c1ccccc1N/C=C/C(=O)c1cccs1	1.78µM	2.69µM	0.891µM	2.06µM	7.08µM
CC(C)c1nn2c(=O)cc(COC(=O)C3CCCCC3)nc2s1	nt	23.9µM	nt	nt	nt
CC(=O)Nc1ccc2cc3ccc(NC(C)=O)cc3nc2c1	?	11µM	?	?	nt
COc1cccc(C(=O)NCCC2=CCCCC2)c1OC	?	i[2.3 µM]	4µM	?	13µM
CN(C)c1ccc(N=Cc2cccn2C)cc1	i	3.4µM	i	15µM	nt
CC(C)(C)CC(=O)Nc1nnc(SCC(=O)Nc2ccccc2F)s1	i	i	i	i	i
C=CCNC(=S)N/N=C/c1ccc(-c2cc(Cl)ccc2Cl)o1	i	i	i	i	nt
COc1ccc(-n2nc(C(=O)NCC(=O)O)c3ccccc3c2=O)cc1	i	i	i	i	nt
CC(C)(C)OC(=O)C(C)(C)O/N=C(\C(=O)O)c1csc(N)n1	i	i	i	i	i
Cc1nc(N)nc(Nc2ccc(C#N)cc2)c1Br	i	i	i	i	nt
CCOC(=O)C1CCN(C(=O)Nc2ccc3nc(-c4ccco4)c(-c4ccco4)nc3c2)CC1	i	?	i	i	i
Cc1ccc(C(=O)OCC(=O)N(C)C2CCS(=O)(=O)C2)cc1S(=O)(=O)N1CCCCC1 (stereo unspecified)	i	i	i	i	nt
OCCCCNCc1ccc(OCc2ccc(Cl)cc2Cl)cc1	i	i	i	i	i
CCCCn1c(=O)nc2n(-c3ccc(F)cc3)c3ccccc3cc-2c1=O	nt	i	nt	nt	i
Cc1ccccc1C(=O)Nc1ccc(C(=O)N/N=C/c2ccncc2)cc1	i	i	i	i	i
CN(C)c1ccc(N=Nc2ccc(C(=O)O)cc2)cc1	0.013µM	0.24µM	0.0002µM	i	nt
S=C(NCCc1ccccc1)NN=C1CCCCCC1	?	16.9µM	?	?	12.6µM
Cc1ccccc1[C@]1(C)ON(c2ccccc2C(F)(F)F)C1=O	i	i	i	i	nt
O=c1[nH]c(COc2ccc(Cl)cc2Cl)nc2ccccc12	2.5µM	1.7µM	2.2µM	9.2µM	nt
COc1ccc2nc(NC(=O)CNS(=O)(=O)c3cccs3)sc2c1	i	?	i	i	i
SMILES	NPC1 prom act	FLuc modulator	Rab9 prom act	ELG1 genotox	SMN2 splice up
CC1CCN(c2nc3ccccc3nc2SCC(=O)Nc2ccccc2C(C)C)CC1	nt	i	nt	nt	i
O=C(O)/C=C\c1cn(-c2ccccc2)nc1-c1cc2ccccc2o1	i	13µM	i	i	i
O=S(=O)(c1cccc(Cl)c1)n1c(/C=C/c2ccccc2Cl)nc2ccccc21	nt	0.095µM	nt	nt	nt
CCOC(=O)c1ccc(NC(=O)Cc2ccc(-n3c(CC)nc4cccnc43)cc2)cc1	nt	i	nt	nt	nt
O=C(Cc1cccs1)Nc1ccccc1-c1nc2ccccc2[nH]1	i	i	i	i	nt
Cc1ccc(N/C=C2\CCCCC2=O)c(C)c1	i	?	i	i	i
O=C(c1cn(-c2ccccc2)nc1-c1ccc(Cl)s1)N1CCOCC1	i	17µM	i	i	i
CCc1ccccc1	nt	nt	nt	nt	i
CCC12CN3CC(C)(CN(C1)C3c1c[nH]c3ccccc13)C2=O (stereo unspecified)	nt	i	nt	nt	i
COc1ccccc1C1CC(=O)Oc2ccc(C(C)(C)C)cc21 (stereo unspecified)	nt	nt	nt	i	nt
COc1ccc(C(=O)CSc2ccc(-c3ccc(C)cc3)nn2)cc1	i	11µM	i	i	14µM
CCOc1ccccc1NC(=O)COC(=O)CCOc1cc(C)ccc1C	i	i	i	i	nt
CN(CC(=O)Nc1ccc(Cl)cc1)C(=O)C1CCCC1	i	i	i	i	nt
